Assay outcomes as filed in PubChem BioAssay.
Wnt act – activates Wnt/beta-catenin signaling in a reporter cell assay; activator, plate reader; activation, % at 9.35 µM; 300,000 compounds, 1.2% hits; AID 743398; in the data active = activation above about 30%, passing the limit was not always enough
MITF act – activators of MITF-driven TRPM1 promoter activity in SK-MEL-5 cells | SK-MEL-5 TRPM1-promoter luciferase, 24 h; % of positive control, neutral wells = 0 | activation, % at 12.5 µM | 300,000 compounds, 0.75% hits | AID 588334;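 active = mean activation of at least 80% with every replicate also reaching 80%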
INS-1E GSIS act – GLuc luminescence reporter in INS-1E cells, primary screen for activators of glucose-dependent secretion of insulin; INS-1E GLuc reporter insulin secretion, 2-3 h; activation, % at 16.6 µM; 370,000 compounds, 0.61% hits; AID 743287;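 active = lowest replicate activation of at least 40%, so every replicate reaches that level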
CFTR F508del cor – correctors of CFTR F508del function in bronchial epithelial cells. CFBE cells, YFP halide quenching; stimulated with forskolin plus potentiator P3; % fluorescence drop versus neutral controls. activity (quench increase), % at 7.58 µM. 350,000 compounds, 0.36% hits;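 active = mean added fluorescence quench of at least 8% versus neutral control, with both replicates also reaching 8%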;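 note: cells transiently co-express mutant CFTR-F508del with the halide-sensitive YFP; corrector assay measuring rescue of mutant channel to the surface after 24 h compound exposure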
HIV Env fusion – inhibitors of HIV Env-mediated cell fusion. HeLa-JRFL Env/CEM21 cell fusion, luciferase. inhibition, % at 12.3 µM. 360,000 compounds, 1.1% hits. AID 651610;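 active = mean replicate inhibition score of at least 50 and every replicate individually at or above 50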
Each line names hits and unclear results; the compound was inactive in the other large screens; [ ] = dose if it differs, or a comment. A selection: hits, their analogues and other compounds. The true share with any hit is near 2.7%.

C[C@H]1CCCCO[C@@H](CN(C)Cc2ccccc2)[C@@H](C)CN([C@@H](C)CO)C(=O)c2cc(NC(=O)Nc3ccc(F)cc3)ccc2O1	HIV Env fusion 70[16.7 µM] (no result: Wnt act, MITF act)
NC1=NC(=O)/C(=C/c2cc(Br)c(O)c(Br)c2)S1	none
Cc1cccc(N2CCN(S(=O)(=O)c3cc(-c4cc(C)no4)ccc3C)CC2C)c1 (stereo not drawn)	CFTR F508del cor 11.3
CCCN1C(=O)C(=O)N(CC(=O)c2cc(C)n(C3CC3)c2C)C1=O	MITF act 88.9
CC(=O)N(C)C[C@@H]1Oc2cc(C#CCC(C)C)ccc2S(=O)(=O)N([C@H](C)CO)C[C@H]1C	none (no result: Wnt act, MITF act)
O=C1c2ccncc2C(=O)N1CNc1ccc(Cl)cc1	Wnt act 60
COc1ccc(NC(=O)C2(C)CCN2CCOc2ccccc2)cc1OC (stereo not drawn)	none (no result: MITF act)
CCOC(=O)c1nnn(CC(=O)NC(=O)Nc2cccc(CC)c2)c1C(=O)OCC	Wnt act 36
COc1cccc(S(=O)(=O)N[C@@H]2CC[C@H](CCN)O[C@H]2CO)c1	HIV Env fusion 65.6[16.7 µM] (no result: Wnt act, MITF act)
CC(NC(=O)CCn1ccc2cc(S(=O)(=O)N3CCCC3)ccc21)c1ccccc1 (stereo not drawn)	HIV Env fusion 57
O=C(N[C@H]1CC[C@H](CCn2cc(C3CCCC3)nn2)O[C@@H]1CO)c1cccnc1	none (no result: Wnt act, MITF act, HIV Env fusion)
C=C1C(=O)[C@]23C[C@H]1CC[C@H]2[C@]1(C)[C@@H](O)CC[C@@](C)(C(=O)O)[C@H]1C[C@@H]3O	none (no result: MITF act)
O=C(COC(=O)c1cc([N+](=O)[O-])ccc1N1CCOCC1)c1ccccc1Cl	none
O=C(C[C@H]1CC[C@@H]2NC[C@H](O)COC[C@H]2O1)NCCc1ccccc1	none (no result: Wnt act, MITF act, HIV Env fusion)
NNC(=O)c1cccnc1Oc1ccccc1	INS-1E GSIS act 43.8
CC(C)NC(=O)N(C)C[C@@H]1Oc2ncc(C#CCN(C)C)cc2C(=O)N([C@H](C)CO)C[C@@H]1C	none (no result: Wnt act, MITF act)
C[C@@H]1CN([C@@H](C)CO)C(=O)Cc2cc(NC(=O)C3CCCCC3)ccc2O[C@@H]1CN(C)S(=O)(=O)c1ccccc1	none (no result: Wnt act, MITF act, HIV Env fusion)
O=C(COC(=O)c1ccccc1O)Nc1cccnc1Cl	none (no result: CFTR F508del cor)
Cc1ccc(C(=O)Nc2nc3ccc(S(C)(=O)=O)cc3s2)o1	Wnt act 53 (no result: MITF act, INS-1E GSIS act, CFTR F508del cor)
Cc1ccc(-c2noc(C3CCCCC3)n2)cc1	MITF act 167 (no result: Wnt act, INS-1E GSIS act, CFTR F508del cor, HIV Env fusion)
O=C(/C(=C/c1ccc(Cl)cc1)c1nc2ccccc2[nH]1)c1ccccc1	Wnt act 84 (no result: INS-1E GSIS act, CFTR F508del cor)
C[C@@H]1CCCCO[C@@H](CN(C)C(=O)Cc2ccccc2)[C@@H](C)CN([C@@H](C)CO)C(=O)c2cc(NS(=O)(=O)c3ccccc3)ccc2O1	none (no result: Wnt act, MITF act)
COc1ccc(CN(C)C[C@@H]2OCCCC[C@@H](C)Oc3ccc(NC(=O)Nc4c(C)noc4C)cc3C(=O)N([C@@H](C)CO)C[C@H]2C)cc1	none (no result: Wnt act, MITF act)
CC(C)NC(=O)N(C)C[C@H]1Oc2ccc(NC(=O)C3CC3)cc2CC(=O)N([C@@H](C)CO)C[C@@H]1C	none (no result: Wnt act, MITF act)
O=C(Nc1ccc([N+](=O)[O-])cc1NC(=O)c1ccccc1)c1ccccc1	INS-1E GSIS act 84.8
Cc1ccn2c(=O)nc(SCC(=O)N3CCC(C)CC3)nc2c1	none
COCCN(C(=O)COC(=O)c1ccc(C=O)cc1)c1c(N)n(Cc2ccccc2)c(=O)[nH]c1=O	HIV Env fusion 58
Cc1nn(Cc2ccc([N+](=O)[O-])cc2)c(=O)n1-c1ccccc1Cl	none
C[C@@H]1CCCCO[C@H](CN(C)Cc2ccncc2)[C@H](C)CN([C@@H](C)CO)C(=O)c2cc(NC(=O)Nc3ccccc3)ccc2O1	none (no result: Wnt act, MITF act)
CC(=O)Nc1nc(C)c(-c2csc(Nc3cccc([N+](=O)[O-])c3)n2)s1	INS-1E GSIS act 134.1 (no result: Wnt act, CFTR F508del cor, HIV Env fusion)
CCc1ccc2c(c1)cc(CN(Cc1ccco1)C(C)=O)c1nnnn12	INS-1E GSIS act 52
CCCCC[C@H](C)N1C[C@H](COCc2ccccc2)Oc2cc(N3CCC[C@H]3C(N)=O)ccc2S1(=O)=O	none (no result: MITF act)
C[C@@H]1CN([C@@H](C)CO)C(=O)c2cc(NS(=O)(=O)c3ccccc3)ccc2O[C@@H](C)CCCCO[C@H]1CN(C)C(=O)Nc1ccc(C(F)(F)F)cc1	none (no result: Wnt act, MITF act, HIV Env fusion)
O=C(c1cccc(S(=O)(=O)N2CCOCC2)c1)N1CCCC(C(F)(F)F)C1 (stereo not drawn)	CFTR F508del cor 10
CN(C)CCOc1ccc(-c2c(-c3ccsc3)sc3ccccc23)cc1	INS-1E GSIS act 66
COc1ccc(C2=NOC(Cn3nc(-c4ccccc4)cc3C(=O)NCc3cccc(Br)c3)C2)cc1 (stereo not drawn)	none
COc1ccc(/C(N)=N/OC(=O)/C=C/c2ccccc2)cc1	Wnt act inconclusive
Cn1ccnc1SCC(=O)c1ccc2ccccc2c1	Wnt act 50, MITF act 88
